Records with an inconclusive call do not appear. Entries that show only a call come without a potency. The source made the active and inactive calls. Unless noted, calls follow the shape of the dose curve; as a rule, active = well fitted curve in the direction sought with a large enough effect; inconclusive = small, poorly fitted or top-dose-only effect, or another doubt; inactive = no such curve, though single readings can be large; an effect the other way counts as inactive or inconclusive.

Assay [1] concerns the target Mitogen-activated protein kinase 10 (Mus musculus) (UniProt Q61831). In words: JNK3 AlphaScreen Assay (AID 530; active = well fitted curve in either direction with a large enough effect, not every such curve was filed as active;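 also: kinase came from lysate of stimulated human HepG2 cells; signal reports phosphorylation of biotinylated GST-cJun 1-79 at Ser73 with 10 µM ATP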). In a few lines: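 Pre-activated (IL-1β/TNFα) JNK3 in HepG2 lysates phosphorylates biotin-GST-cJun(1-79), 10 uM ATP; anti-phospho-cJun(Ser73) AlphaScreen read at room temperature, pH 7.6 Tris buffer. Compounds pre-incubated 15 min as titrations.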
(Bead proximity is the source of the signal in Alpha formats.)

Assay [2] deals with Calcium and integrin-binding protein 1 (Homo sapiens) (UniProt Q99828). The assay is described as follows: Primary qHTS for Identification of Calcium Integrin Binding Protein 1 (CIB1) Competitor (AID 1508620).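 Also: GST tagged CIB1 binding a fluorescein labelled alphaIIb integrin peptide tracer; top concentration of the series differs between compounds.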 A digest of the protocol:
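Fluorescence polarization competition: GST-tagged CIB1 (1 uM final) preincubated with compound 15 min at room temperature, then FITC-labelled alphaIIb peptide (100 nM final) added. After 15 min at room temperature, polarization read at Ex 480/Em 540.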
(qHTS replaces the single test concentration by a dilution series.)

Assay [3] can be described thus: qHTS profiling of the MIPE4 collection as inhibitors of Plasmodium falciparum (3D7) proliferation (AID 743344; call rule not given here). As to conditions: P. falciparum 3D7 in erythrocytes, SYBR Green DNA fluorescence, 72 h; at 28.5 µM (top of the series). A digest of the protocol:
(§1)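 Erythrocytes infected with P. falciparum (0.3% parasitemia, 2.5% hematocrit) incubated with compounds 72 h at 37 C, 5% CO2. Lysis with saponin/Triton buffer containing SYBR Green I, overnight at room temperature in the dark; DNA fluorescence (485/535 nm) normalised to 0.29 uM artemisinin and DMSO.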

The nature of assay [4]: qHTS profiling of the MIPE4 collection as inhibitors of Plasmodium falciparum (DD2) proliferation (AID 743345; call rule not given here). The following applies: P. falciparum Dd2 in erythrocytes, SYBR Green DNA, 72 h; at 28.5 µM (top of the series). In a few lines:
as §1

A short description of assay [5]: qHTS profiling of the MIPE4 collection as inhibitors of Plasmodium falciparum (DD2) proliferation (Rep 2) (AID 743346; call rule not given here). The following applies: P. falciparum Dd2 in erythrocytes, SYBR Green DNA, 72 h; at 28.5 µM (top of the series). In a few lines:
as §1

Assay [6] can be described thus: qHTS profiling of the MIPE4 collection as inhibitors of Plasmodium falciparum (HB3) proliferation (AID 743347; call rule not given here). The following applies: P. falciparum HB3 in erythrocytes, SYBR Green DNA, 72 h; at 28.5 µM (top of the series). In a few lines:
as §1

Assay [7] addresses Glutathione peroxidase 1 (Homo sapiens) (UniProt P07203). The assay is described as follows: Primary qHTS Assay for Inhibitors of Recombinant Selenoprotein Glutathione Peroxidase 1 (GPX1) (AID 1845191). Also: nearly all actives have a fitted effect of over 65% in size. In a few lines:
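GR-coupled assay: compounds preincubated 30 min at room temperature with GPX1, then reaction started with CHP; final 10 nM GPX1, 1 mM GSH, 0.5 mM CHP, 0.5 mM NADPH, 100 nM GR, 0.01% BSA, pH 7.5 Tris buffer. NADPH fluorescence (340/450 nm) read at 0 and 15 min.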

In assay [8] the target is Rap guanine nucleotide exchange factor 3 (Homo sapiens) (UniProt O95398). The assay is described as follows: Confirmatory qHTS for antagonist of cAMP-regulated guanine nucleotide exchange factor 3 (EPAC1) (AID 1645880). Also: nearly all actives have a fitted effect of over 55% in size. In a few lines: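 Nucleotide exchange uses 100 nM EPAC1, 250 nM RAP1B-BODIPY-GDP and 50 uM GDP, with compounds in a concentration-titration series. After 5 min at room temperature, fluorescence (480 nm ex/540 nm em) is read every 5 min for 30 min. Data are normalized to control ATA and DMSO.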

Assay [9] has the same target. In words: Confirmatory qHTS for agonist of cAMP-regulated guanine nucleotide exchange factor 3 (EPAC1) (AID 1645881).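 Also: EPAC1 catalysed release of BODIPY-GDP from Rap1B seen as fluorescence loss; nearly all actives have a fitted effect of over 75% in size.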
For assay [10], the target named is Rap guanine nucleotide exchange factor 4 (Homo sapiens) (UniProt Q8WZA2). In words: Confirmatory qHTS for agonist of cAMP-regulated guanine nucleotide exchange factor 4 (EPAC2) (AID 1645884).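 Also: nucleotide exchange releases bodipy-GDP from Rap1 and this lowers its fluorescence; nearly all actives have a fitted effect of over 65% in size.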
Assay [11] concerns the target Rap guanine nucleotide exchange factor 3 (Homo sapiens) (UniProt O95398). In words: Counterscreen qHTS for antagonist of cAMP-regulated guanine nucleotide exchange factor 3 (EPAC1) (AID 1645888).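 Also: fluorescence loss as bound BODIPY-GDP is released from Rap1B.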 In a few lines: (§2)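 Rap1B–BODIPY-GDP (250 nM) with 50 uM GDP; compounds pin-transferred to 9.74 nM–152 uM final (activator) or from 7.32 nM upwards (inhibitor). Fluorescence Ex/Em 480/540 nm read at 5 and 30 min, then after adding cAMP or buffer, at room temperature.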

For assay [12] the target is unchanged. In words: Counterscreen qHTS for agonist of cAMP-regulated guanine nucleotide exchange factor 3 (EPAC1) (AID 1645889). Also: nearly all actives have a fitted effect of over 40% in size. A digest of the protocol: as §2
(The purpose of a counterscreen is to sort out artefacts and off-target activity.)

In assay [13] the target is Cytochrome P450 3A4 (Homo sapiens) (UniProt P08684). The assay is described as follows: qHTS Assay for Inhibitors and Substrates of Cytochrome P450 3A4 (AID 884). Also: nearly all actives have a fitted effect of over 50% in size. Also: potency is read from the fitted curve at half-maximal effect. A digest of the protocol: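 20 nM human CYP3A4 with 25 uM Luciferin-PPXE (at KM) in 200 mM KPO4, preincubated 10 min with compound; NADPH regeneration started a 60 min RT reaction. Luciferin detected by luminescence, normalized to 57 uM ketoconazole as full inhibition.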

The target is the same in assay [14]. In words: qHTS Assay for Activators of Cytochrome P450 3A4 (AID 885). Also: nearly all actives have a fitted effect of over 65% in size. In a few lines: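 Signal was normalized against complete inhibition by 57 uM ketoconazole. The reaction used 20nM CYP3A4 with 25uM Luciferin-PPXE, 10-min compound preincubation and a 60-min NADPH-supported step at RT.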

Calcium and integrin-binding protein 1 (Homo sapiens), sequence (Q99828 whole entry, looked up): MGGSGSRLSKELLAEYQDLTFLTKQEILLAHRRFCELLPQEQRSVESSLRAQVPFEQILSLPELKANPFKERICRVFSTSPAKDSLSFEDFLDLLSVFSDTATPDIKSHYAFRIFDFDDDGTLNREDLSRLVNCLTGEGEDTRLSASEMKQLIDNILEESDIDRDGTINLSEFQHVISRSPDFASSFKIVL
Cytochrome P450 3A4 (Homo sapiens), sequence (P08684 whole entry, looked up): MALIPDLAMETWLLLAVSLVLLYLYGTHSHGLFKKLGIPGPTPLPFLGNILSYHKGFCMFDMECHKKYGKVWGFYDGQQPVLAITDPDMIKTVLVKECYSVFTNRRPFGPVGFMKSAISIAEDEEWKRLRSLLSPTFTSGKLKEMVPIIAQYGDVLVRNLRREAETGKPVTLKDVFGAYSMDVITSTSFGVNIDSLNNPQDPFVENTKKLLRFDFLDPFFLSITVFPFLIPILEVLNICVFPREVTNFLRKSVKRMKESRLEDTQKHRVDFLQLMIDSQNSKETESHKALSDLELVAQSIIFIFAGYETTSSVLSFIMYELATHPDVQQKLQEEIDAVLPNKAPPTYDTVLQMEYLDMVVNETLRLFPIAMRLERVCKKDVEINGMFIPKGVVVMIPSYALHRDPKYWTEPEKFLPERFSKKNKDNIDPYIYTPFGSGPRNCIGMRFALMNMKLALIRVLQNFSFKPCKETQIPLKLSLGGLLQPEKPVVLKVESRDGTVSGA
Rap guanine nucleotide exchange factor 3 (Homo sapiens), sequence (O95398 whole entry, looked up): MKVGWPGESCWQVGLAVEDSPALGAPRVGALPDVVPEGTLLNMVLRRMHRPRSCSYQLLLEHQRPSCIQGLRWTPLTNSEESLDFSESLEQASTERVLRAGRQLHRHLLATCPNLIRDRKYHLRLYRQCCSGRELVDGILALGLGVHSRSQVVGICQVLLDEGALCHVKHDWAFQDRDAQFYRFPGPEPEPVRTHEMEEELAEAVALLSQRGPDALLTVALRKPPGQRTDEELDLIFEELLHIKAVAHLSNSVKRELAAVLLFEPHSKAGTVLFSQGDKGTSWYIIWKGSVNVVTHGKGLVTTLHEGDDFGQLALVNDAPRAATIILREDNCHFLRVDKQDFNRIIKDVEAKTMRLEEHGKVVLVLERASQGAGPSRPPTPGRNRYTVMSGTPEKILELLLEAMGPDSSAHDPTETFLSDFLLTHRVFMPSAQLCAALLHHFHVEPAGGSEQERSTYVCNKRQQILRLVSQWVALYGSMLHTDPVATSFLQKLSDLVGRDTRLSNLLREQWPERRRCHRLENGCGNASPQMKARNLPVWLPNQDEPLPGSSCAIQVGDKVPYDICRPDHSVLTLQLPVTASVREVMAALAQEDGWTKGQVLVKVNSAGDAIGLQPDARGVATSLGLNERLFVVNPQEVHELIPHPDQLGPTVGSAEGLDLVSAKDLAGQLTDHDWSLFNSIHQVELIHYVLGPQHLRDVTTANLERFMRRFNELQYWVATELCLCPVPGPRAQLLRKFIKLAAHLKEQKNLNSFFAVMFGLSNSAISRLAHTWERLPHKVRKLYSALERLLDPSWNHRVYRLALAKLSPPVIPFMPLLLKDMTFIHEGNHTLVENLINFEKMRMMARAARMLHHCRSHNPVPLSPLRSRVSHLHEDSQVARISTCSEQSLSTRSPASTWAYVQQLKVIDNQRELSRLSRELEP
Glutathione peroxidase 1 (Homo sapiens), sequence (P07203 whole entry, looked up): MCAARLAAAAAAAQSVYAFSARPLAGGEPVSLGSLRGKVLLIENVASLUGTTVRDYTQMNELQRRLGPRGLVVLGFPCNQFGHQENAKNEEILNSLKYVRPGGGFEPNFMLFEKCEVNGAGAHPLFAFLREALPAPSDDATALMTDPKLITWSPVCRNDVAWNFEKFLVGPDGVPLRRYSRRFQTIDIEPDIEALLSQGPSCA
Rap guanine nucleotide exchange factor 4 (Homo sapiens), sequence (Q8WZA2 whole entry, looked up): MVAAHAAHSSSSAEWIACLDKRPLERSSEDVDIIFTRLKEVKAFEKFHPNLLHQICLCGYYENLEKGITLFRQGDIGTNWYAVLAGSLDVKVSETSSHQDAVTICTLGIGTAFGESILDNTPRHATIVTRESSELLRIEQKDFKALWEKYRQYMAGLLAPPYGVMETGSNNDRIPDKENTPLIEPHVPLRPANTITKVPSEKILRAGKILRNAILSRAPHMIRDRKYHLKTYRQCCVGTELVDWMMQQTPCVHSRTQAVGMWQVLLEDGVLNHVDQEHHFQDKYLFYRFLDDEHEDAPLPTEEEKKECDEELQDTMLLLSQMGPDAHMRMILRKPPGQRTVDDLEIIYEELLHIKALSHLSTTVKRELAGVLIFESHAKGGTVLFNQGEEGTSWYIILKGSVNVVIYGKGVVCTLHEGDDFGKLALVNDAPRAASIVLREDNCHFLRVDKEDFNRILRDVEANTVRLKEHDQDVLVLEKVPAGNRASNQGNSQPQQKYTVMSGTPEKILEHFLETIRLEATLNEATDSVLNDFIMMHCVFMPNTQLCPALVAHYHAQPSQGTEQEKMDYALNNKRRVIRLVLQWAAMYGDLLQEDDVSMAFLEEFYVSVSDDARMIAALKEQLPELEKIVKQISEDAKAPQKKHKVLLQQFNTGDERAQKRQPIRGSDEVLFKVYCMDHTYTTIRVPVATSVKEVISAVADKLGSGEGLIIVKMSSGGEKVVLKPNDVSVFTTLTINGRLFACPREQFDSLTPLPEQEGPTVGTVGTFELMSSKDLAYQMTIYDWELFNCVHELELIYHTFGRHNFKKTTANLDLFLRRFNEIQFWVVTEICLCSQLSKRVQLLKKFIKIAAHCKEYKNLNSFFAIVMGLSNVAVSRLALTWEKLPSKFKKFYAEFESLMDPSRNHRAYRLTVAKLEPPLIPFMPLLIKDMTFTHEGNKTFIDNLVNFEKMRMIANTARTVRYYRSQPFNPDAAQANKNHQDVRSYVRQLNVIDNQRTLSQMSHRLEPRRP

In the case of `Cc1nc(NC2CCCCC2)c2nc(-c3ccccc3)n(CCN(C)C)c2n1`, in assay [1], the compound was called inactive. Moreover, in assay [2], the Potency result was “inactive”.

Regarding `CCCn1c(C)nc2c(N3CCN(C)CC3)nc(C)nc21`, in [1], the compound was called inactive. Further, the Potency result in assay [2] is “inactive”.

For `CC(C)(C)n1nc(Cc2cccc3ccccc23)c2c(N)ncnc21`, the parasite growth, % of DMSO control in assay [3] turned out to be 23.2%. This compound also gave a parasite growth remaining, % of DMSO control (lower = more inhibition) in [4] of 58%. Further, in assay [5], the parasite growth, % of control (lower = inhibition) amounted to 52.6%. The compound further returned a growth, % of control in [6] of 12.7%. Also, the Potency result in [2] and in [7] was “inactive” each time.

Take `CCC(=O)NC(c1cccs1)c1cc(Cl)c2cccnc2c1O` (stereo not drawn): the Potency result in assay [2] and in assay [8] was “inactive” throughout. The call in assay [9], in assay [10], in assay [11] and in assay [12] was inactive.

On to `CCCn1c(C)nc2c(N(CCN(CC)CC)CCN(CC)CC)nc(C)nc21`, for which the call in [1] was inactive. The Potency result in [13] and in assay [2] was “inactive” in each case.

Take `COCCNc1nc(C)nc2c1nc(-c1ccccc1)n2C1CCN(Cc2ccccc2)C1` (stereo not drawn): the outcome in [1] was inactive. In addition, in assay [13], the Potency is 12.6 µM (active). The Potency entry in [14] and in assay [2] was “inactive” in each case.

As to `CCCn1c(C)nc2c(NCCCN3CCCCC3C)nc(C)nc21` (stereo not drawn), in [1], the result was inactive. In addition, the Potency entry in assay [13] and in assay [2] was “inactive” in each case.

For the compound `CCCn1c(C)nc2c(NCC3CCCN3CC)nc(C)nc21` (stereo not drawn), the result in assay [1] was inactive. In addition, the Potency entry in [13] and in assay [2] was “inactive” in each case.

As to `CCCCNc1nc(C)nc2c1nc(-c1ccccc1)n2CCN1CCCC1`, the call in assay [1] was inactive. The Potency in assay [13] is 12.6 µM (active). Further, the Potency result in assay [2] was “inactive”.

For `CCCn1c(-c2ccc(F)cc2)nc2c(NCCN(C)C)nc(C)nc21`, in assay [1], the call was inactive. For the same compound, the Potency result in [13] and in [2] was “inactive” in each case.

Turning to `CCCn1c(C)nc2c(NCCCN(CC)CC)nc(C)nc21`, in assay [1], the outcome was inactive. Besides, the Potency result in assay [13] and in assay [2] was “inactive” in each case.

Take `CCCn1c(C)nc2c(NCCN3CCCC3)nc(C)nc21`: in assay [1], the outcome was inactive. For the same compound, the Potency result in assay [13] and in assay [2] was “inactive” in each case.

As to `CCCCNc1nc(C)nc2c1nc(-c1ccccc1)n2C1CCN(Cc2ccccc2)C1` (stereo not drawn), in assay [1], the outcome was inactive. Besides, in assay [13], the Potency was 7.94 µM (active). Besides, the Potency entry in [2] was “inactive”.

On to `Cc1nc(NCCO)c2nc(-c3ccccc3)n(CC3CCN(C)CC3)c2n1`, for which, in [1], the outcome was inactive. Further, the Potency result in [13] and in assay [2] was “inactive” in each case.

With `Cc1nc(N2CCOCC2)c2nc(-c3ccccc3)n(CC3CCN(C)CC3)c2n1`, in assay [1], the call was inactive. Besides, the Potency result in [13] and in assay [2] was “inactive” in each case.

Turning to `CCCn1c(C)nc2c(NC(C)CN(C)C)nc(C)nc21` (stereo not drawn), the outcome in assay [1] was inactive. The Potency entry in assay [13] and in assay [2] was “inactive” each time.

As to `Cc1nc(N2CCOCC2)c2nc(-c3ccccc3)n(CCCN(C)C)c2n1`, the compound was classed as inactive in assay [1]. For the same compound, the Potency entry in assay [13] and in [2] was “inactive” throughout.

Take `CCCn1c(C)nc2c(N(C)CCN(C)C)nc(C)nc21`: the call in assay [1] was inactive. In addition, the Potency result in assay [13] and in [2] was “inactive” each time.

For `CCCn1c(C)nc2c(N3CCC(N(C)C)C3)nc(C)nc21` (stereo not drawn), in [1], the compound was classed as inactive. The Potency result in assay [13] and in assay [2] was “inactive” in each case.

`Cc1nc(NCc2ccccc2)c2nc(-c3ccccc3)n(CC3CCN(C)CC3)c2n1`: the call in assay [1] was inactive. In addition, the Potency entry in assay [13] and in assay [2] was “inactive” throughout.

In the case of `CCCn1c(C)nc2c(NC3CCN(Cc4ccccc4)CC3)nc(C)nc21`, in [1], the result was inactive. Also, the Potency result in assay [2] is “inactive”.

For the compound `CCCn1c(-c2ccc(F)cc2)nc2c(NC3CCN(Cc4ccccc4)CC3)nc(C)nc21`, the compound was classed as inactive in assay [1]. Also, the Potency entry in assay [13] and in assay [2] was “inactive” throughout.

For `CCN(CC)CCn1c(-c2ccccc2)nc2c(NCCO)nc(C)nc21`, the result in [1] was inactive. For the same compound, the Potency result in assay [13] and in assay [2] was “inactive” each time.

For `CCCn1c(C)nc2c(NCCN(C(C)C)C(C)C)nc(C)nc21`, the outcome in [1] was inactive. Moreover, the Potency result in assay [13] and in assay [2] was “inactive” throughout.

As for `CCN(CC)CCCCn1c(-c2ccccc2)nc2c(NCCOC)nc(C)nc21`, in [1], the outcome was inactive. For the same compound, the Potency entry in assay [13] and in assay [2] was “inactive” in each case.

On to `CCCn1c(C)nc2c(NCCN(C)C)nc(C)nc21`, for which the call in [1] was inactive. The Potency result in assay [13] and in assay [2] was “inactive” throughout.

With `CCN(CC)CCCn1c(-c2ccccc2)nc2c(N3CCOCC3)nc(C)nc21`, the compound was classed as inactive in assay [1]. Also, the Potency entry in assay [13] and in assay [2] was “inactive” each time.

For the compound `CCN(CC)CCCCn1c(-c2ccccc2)nc2c(Nc3ccccc3)nc(C)nc21`, in [1], the call was inactive. The Potency entry in [2] was “inactive”.

Regarding `COCCNc1nc(C)nc2c1nc(-c1ccccc1)n2CC1CCN(C)CC1`, the call in assay [1] was inactive. Further, the Potency result in assay [13] and in assay [2] was “inactive” in each case.

With `Cc1nc(NCc2ccccc2)c2nc(-c3ccccc3)n(CCCN(C)C)c2n1`, the outcome in assay [1] was inactive. Also, the Potency in assay [13] is 12.6 µM (active). For the same compound, the Potency result in assay [14] and in [2] was “inactive” each time.

Regarding `CCCn1c(-c2ccc(F)cc2)nc2c(NC(C)CCCN(CC)CC)nc(C)nc21` (stereo not drawn), in [1], the compound was called inactive. For the same compound, in assay [13], the Potency was 10 µM (active). Further, the Potency result in assay [14] and in [2] was “inactive” throughout.

Source of the values: PubChem BioAssay (NCATS).
